Reference: ChEMBL document CHEMBL1157539, “Thousands of chemical starting points for antimalarial lead identification” (Nature, 2010)

What was measured:
Assay type in all cases: functional
Plasmodium falciparum [1] = experiment: GSK_TCMDC: Inhibition of Plasmodium falciparum 3D7 in whole red blood cells, using parasite LDH activity as an index of growth. Test compounds present at 2uM
Plasmodium falciparum [2] = experiment: GSK_TCMDC: Inhibition of Plasmodium falciparum Dd2 in whole red blood cells, using parasite LDH activity as an index of growth. Test compounds present at 2uM
HepG2 = experiment: GSK_TCMDC: Percent inhibition of human HepG2 cell line. Test compounds present at 10uM.

Structure (SMILES)	Inhibition (Plasmodium falciparum [1]) [%]	Inhibition (Plasmodium falciparum [2]) [%]	Inhibition (HepG2) [%]
Cc1noc(C)c1-c1ccc2c(Nc3ccc(Cl)cc3)c(C(N)=O)cnc2c1.Cl	94	67	9
O=C(CSc1nc(-c2ccccc2Cl)ns1)Nc1ccc2c(c1)OCO2	93	77	0
COc1ccc2[nH]c(C)cc(=NN=Cc3ccc(Cl)cc3)c2c1	100	100	2
CCn1c(=O)c(C(=O)Nc2cc(Cl)c(OC)cc2OC)nc2ccccc21	86	84	19
CC1(C)CC(NC(=O)NC2CCN(Cc3ccccc3)CC2)CC(C)(CNC(=O)NC2CCN(Cc3ccccc3)CC2)C1 (stereo not drawn)	93	2	10
O=C(O)C(F)(F)F.O=[N+]([O-])c1cccc(CNC2CCN(Cc3ccc(Cl)c(Cl)c3)CC2)c1	100	71	5
COc1ccc(CNC(=O)c2cnc3c(O)cccc3c2Nc2cccc(NC(=O)c3ccc(Cl)c([N+](=O)[O-])c3)c2)cc1.O=C(O)C(F)(F)F	86	21	48
CN1CCN(Cc2ccc(-c3ccc4c(Nc5cc(O)c(Cl)cc5F)ccnc4c3)o2)CC1	100	99	2
CN1CCCN(Cc2cccc(-c3ccc(NC(=O)c4cccc(Cl)c4)cc3)c2)CC1.O=C(O)C(F)(F)F	90	10	34
Cc1cc(N[C@@H](Cc2ccccc2)C(=O)NCCOc2ccccc2)nc(NCc2ccccc2C)n1.O=C(O)C(F)(F)F	100	80	32
COc1cc(-c2cc3cc(Cl)c(Cl)cc3[nH]2)ccc1C(=O)NCCC1CCCN1C.O=C(O)C(F)(F)F (stereo not drawn)	91	41	20
COc1ccc(Nc2nc(NC3CCN(Cc4ccccc4)CC3)cc(-c3ccncc3)n2)cc1	88	40	26
COC(=O)[C@@H](NC(=O)[C@H](Cc1ccc(OC)c(OC)c1)Nc1ccc(C#N)c2ccccc12)c1ccc(O)cc1.O=C(O)C(F)(F)F	100	100	6
Cc1cc(F)ccc1-c1nc(NCC(O)CNCCc2ccccc2)nc2c1ccc(=O)n2-c1c(F)cccc1F.O=C(O)C(F)(F)F (stereo not drawn)	100	100	25
Cl.Ic1cc(CNC2CCCCC2)ccc1OCc1cccc(COc2ccc(CNC3CCCCC3)cc2I)c1	93	34	0
Cl.NOCCCOc1ccc(Cl)cc1	98	0	12
COc1ccc2nccc(N3CCN(CCNCc4ccc5c(n4)NC(=O)CS5)CC3)c2n1.Cl	100	67	10
Cc1ccc(C)c2sc(N(CCCn3ccnc3)C(=O)c3ccco3)nc12.Cl	96	63	28
COC(=O)c1ccc2nc(-c3cc(OC)c(O)c(C(=O)NC4CCN(Cc5ccccc5)CC4)c3)[nH]c2c1	85	0	8
COc1ccc(CCn2c(=N)c(C(=O)NCc3ccc(C)cc3)cc3c(=O)n4ccccc4nc32)cc1	97	16	13
CCCCNC(=N)c1ccc(OCCCCCOc2ccc(C(=N)NCCCC)cc2)cc1.Cl	99	99	19

Structure (SMILES)	Inhibition (Plasmodium falciparum [1]) [%]	Inhibition (Plasmodium falciparum [2]) [%]	Inhibition (HepG2) [%]
Cc1noc(-c2cccs2)c1C(=O)NCCc1cccc(Cl)c1	97	95	0
CCc1c(CCNCCCCCCNCCc2ccccc2)ccc(OC)c1OC.Cl	100	3	33
CCCCOc1c(CNCCCCCCNCc2ccc3ccccc3c2OCCCC)ccc2ccccc12.CS(=O)(=O)O	96	89	99
CC[C@H](C)CNC(=O)c1cncc(-c2cccc(CNCCCc3ccccc3)c2)c1.O=C(O)C(F)(F)F	95	0	9
Br.c1cc(Nc2nc(-c3ccc(-c4csc(Nc5ccncc5)n4)cc3)cs2)ccn1	100	99	91
Cl.N#Cc1ccc2c(c1)CCN(CCC1CCC(NC(=O)c3cc4cccc([N+](=O)[O-])c4[nH]3)CC1)C2 (stereo not drawn)	100	28	0
O=C(NCCc1ccccc1)[C@H](Cc1ccccc1)Nc1ccnc(NCC2CCCCC2)n1.O=C(O)C(F)(F)F	86	53	11
O=C(Nc1ccc(I)cc1)Nc1ccc(Cn2ncc(N3CCCNCC3)c(Cl)c2=O)cc1.O=C(O)C(F)(F)F	86	30	35
CC(C)CCCC(C)(C)NC[C@@H](O)[C@H](Cc1ccccc1)NC(=O)c1cccc(CCC2CC2)c1	98	52	100
CCCc1cc(NC2CCN(C)CC2)nc(Nc2ccc(C)cc2)n1	100	20	25
CCN(CC)CCN(Cc1ccc(-c2ccc(C(F)(F)F)cc2)cc1)C(=O)Cn1c(CCc2ccc(F)c(F)c2F)nc(=O)c2cccnc21.O=C(O)C(O)C(O)C(=O)O	89	20	29
CCC(C)NC(=O)Nc1ccc(-c2cccc(-c3nc4ccccc4[nH]3)c2)cc1 (stereo not drawn)	94	37	41
CN(Cc1c(Cl)cnn1C)S(=O)(=O)c1ccc2ccccc2c1	94	36	7
O=[N+]([O-])c1cccc(NC(=S)N2CCCN(Cc3ccc(C(F)(F)F)cc3)CC2)c1	90	49	11
CC(C)(C)c1ccc(C(=O)Nc2ccc(NC(=O)c3ccc([N+](=O)[O-])o3)cc2)cc1	81	4	0
O=C(O)C(F)(F)F.Oc1ccc(CCNc2nc(NCCCOc3cccc(CN4CCCCC4)c3Cl)nc(N3CCNCC3)n2)cc1	100	22	26
CC(C)C[C@@H](/C=N/N1CCNC1=O)NC(=O)[C@H](CC(C)C)NC(=O)c1ccc(OCCN2CCOCC2)cc1	97	89	21
Cc1cc(C(=O)Nc2ccc3c(c2)CCN3C2CCN(Cc3ccc4nsnc4c3)C2)no1 (stereo not drawn)	90	94	0
Cc1ccc(CN2CCN(Cc3cccc(NC(=O)c4cccs4)c3)CC2)cc1C.O=C(O)C(F)(F)F	96	68	41
CCOC(=O)Cc1nc(C(=O)OCC)c(N)[nH]1.Cl	94	24	2
COc1cc2c(cc1O)[C@@H]1[C@H](O)[C@@H](O)C=C3CCN(C2)[C@H]31 [PSEUDOLYCORINE]	90	31	18

Structure (SMILES)	Inhibition (Plasmodium falciparum [1]) [%]	Inhibition (Plasmodium falciparum [2]) [%]	Inhibition (HepG2) [%]
CCN1CCCC(Nc2ccnc3cc4ccccc4cc23)C1 (stereo not drawn)	100	100	38
O=C(NCc1ccccc1)c1ccc(C(=O)NCC2CNCCO2)cc1.O=C(O)C(F)(F)F (stereo not drawn)	92	0	4
Cc1nc(N)nc(N)c1OCCCOc1cccc(Cl)c1Cl.Cl	93	95	59
N=C(N)NN=Cc1ccccc1OCc1ccccc1Cl	100	30	14
CCCCN(C(=O)c1ccccc1Cl)c1nnc(-c2ccccc2C)s1	90	86	12
Cc1cccc(CN2CCCN(Cc3ccc(C(=O)Nc4ccc(C(C)(C)C)cc4)cc3)CC2)c1.O=C(O)C(F)(F)F	97	4	57
CCOCCCNc1nc2cc(OC)c(OC)cc2c2nc(-c3ccccc3)nn12	96	98	10
NC1CCCN(Cc2cccc(-c3ccc(-c4nc5cc(C(F)(F)F)ccc5[nH]4)cc3)c2)C1.O=C(O)C(F)(F)F (stereo not drawn)	99	96	47
CN(C)S(=O)(=O)c1ccc(N2CCN(CCC3(c4cccc(F)c4)CCN(C(=O)C(C)(C)C)CC3)CC2)c2nonc12	91	85	8
CC(C)=CCN1CCC(C(=O)Nc2ccc(-c3nc4ccccc4[nH]3)cc2)CC1	95	0	0
Cl.N#Cc1cccc(-c2cccc(C(=O)NC3CCC(CCN4CCc5ccc(C#N)cc5CC4)CC3)c2)c1 (stereo not drawn)	99	57	31
Cc1sc(CNCCCNc2cc(=O)c3ccccc3[nH]2)c(C(F)(F)F)c1C.Cl	99	70	0
NCC1CCCN1Cc1ccc(-c2ccc(-c3nc4cc(F)ccc4[nH]3)cc2)cc1.O=C(O)C(F)(F)F (stereo not drawn)	100	100	31
CCOc1cc(C)ccc1C1CCN(CCCCNC(=O)c2ccc(-c3ccc(C(F)(F)F)cn3)cc2)CC1.Cl	99	45	55
Cc1cccc2nc(-c3ccc(-c4ccc(CNCc5cccc(N)c5)cc4)cc3)[nH]c12.O=C(O)C(F)(F)F	100	84	12
Cc1ccccc1C1CCN(C2CCC(NC(=O)c3cncc(-c4ccccc4)c3)CC2)CC1 (stereo not drawn)	100	92	27
COc1ccc(-c2nccc(NC(=N)NCc3ccccc3)n2)cc1	83	21	27
CNCCCNc1ccnc2cc(Cl)ccc12	100	25	11
C=C(C)COc1ccc(-c2n[nH]c(C(F)(F)F)c2-c2ccccc2OC)c(O)c1	98	72	19
